{"source": "the supplement of paper PMC11001985", "data": [{"compound": "C#CCNC(=O)CCSSCCC(=O)NCCc1ccc(C=O)c(C=O)c1", "assay": "lysine labeling ratio R10:1 (500 µM / 50 µM probe), SILAC-ABPP in living cells; higher = lower intrinsic lysine reactivity toward the probe, active = 2 or less", "settings": "HeLa; probe concentrations 500 vs 50 µM", "procedure,_shortened": "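Each lysine carries an R value: the filtered median of MS1 peptide ratios of high probe to low probe, with the median then taken over forward and reverse replicates. These came from living SILAC light and heavy HeLa cells in PBS at room temperature labelled with an alkyne-tagged, disulfide-linked lysine probe at 500 µM or 50 µM, in forward and reverse swaps. The lysates were mixed, clicked to biotin-azide, trypsin-digested, captured on neutravidin, released by DTT, alkylated and run by LC-MS/MS on a TIMS-TOF Pro. The highest value allowed is 20.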", "values": [{"target": "CKB (lysine site: K313) (UniProt P12277)", "lysine labeling ratio R10:1": "1.31 (active)"}, {"target": "PPIA (lysine site: K49) (UniProt P62937)", "sequence (P62937 whole entry, looked up)": "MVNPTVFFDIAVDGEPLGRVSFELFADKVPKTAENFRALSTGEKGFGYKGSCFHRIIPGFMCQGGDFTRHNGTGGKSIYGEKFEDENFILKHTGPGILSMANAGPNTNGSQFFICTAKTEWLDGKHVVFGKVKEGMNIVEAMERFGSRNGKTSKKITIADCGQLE", "lysine labeling ratio R10:1": "3.03 (inactive)"}, {"target": "FAT1 (lysine site: K2562) (UniProt Q14517)", "lysine labeling ratio R10:1": "1.58 (active)"}, {"target": "SPTAN1 (lysine site: K1784) (UniProt Q13813)", "sequence (Q13813 whole entry)": "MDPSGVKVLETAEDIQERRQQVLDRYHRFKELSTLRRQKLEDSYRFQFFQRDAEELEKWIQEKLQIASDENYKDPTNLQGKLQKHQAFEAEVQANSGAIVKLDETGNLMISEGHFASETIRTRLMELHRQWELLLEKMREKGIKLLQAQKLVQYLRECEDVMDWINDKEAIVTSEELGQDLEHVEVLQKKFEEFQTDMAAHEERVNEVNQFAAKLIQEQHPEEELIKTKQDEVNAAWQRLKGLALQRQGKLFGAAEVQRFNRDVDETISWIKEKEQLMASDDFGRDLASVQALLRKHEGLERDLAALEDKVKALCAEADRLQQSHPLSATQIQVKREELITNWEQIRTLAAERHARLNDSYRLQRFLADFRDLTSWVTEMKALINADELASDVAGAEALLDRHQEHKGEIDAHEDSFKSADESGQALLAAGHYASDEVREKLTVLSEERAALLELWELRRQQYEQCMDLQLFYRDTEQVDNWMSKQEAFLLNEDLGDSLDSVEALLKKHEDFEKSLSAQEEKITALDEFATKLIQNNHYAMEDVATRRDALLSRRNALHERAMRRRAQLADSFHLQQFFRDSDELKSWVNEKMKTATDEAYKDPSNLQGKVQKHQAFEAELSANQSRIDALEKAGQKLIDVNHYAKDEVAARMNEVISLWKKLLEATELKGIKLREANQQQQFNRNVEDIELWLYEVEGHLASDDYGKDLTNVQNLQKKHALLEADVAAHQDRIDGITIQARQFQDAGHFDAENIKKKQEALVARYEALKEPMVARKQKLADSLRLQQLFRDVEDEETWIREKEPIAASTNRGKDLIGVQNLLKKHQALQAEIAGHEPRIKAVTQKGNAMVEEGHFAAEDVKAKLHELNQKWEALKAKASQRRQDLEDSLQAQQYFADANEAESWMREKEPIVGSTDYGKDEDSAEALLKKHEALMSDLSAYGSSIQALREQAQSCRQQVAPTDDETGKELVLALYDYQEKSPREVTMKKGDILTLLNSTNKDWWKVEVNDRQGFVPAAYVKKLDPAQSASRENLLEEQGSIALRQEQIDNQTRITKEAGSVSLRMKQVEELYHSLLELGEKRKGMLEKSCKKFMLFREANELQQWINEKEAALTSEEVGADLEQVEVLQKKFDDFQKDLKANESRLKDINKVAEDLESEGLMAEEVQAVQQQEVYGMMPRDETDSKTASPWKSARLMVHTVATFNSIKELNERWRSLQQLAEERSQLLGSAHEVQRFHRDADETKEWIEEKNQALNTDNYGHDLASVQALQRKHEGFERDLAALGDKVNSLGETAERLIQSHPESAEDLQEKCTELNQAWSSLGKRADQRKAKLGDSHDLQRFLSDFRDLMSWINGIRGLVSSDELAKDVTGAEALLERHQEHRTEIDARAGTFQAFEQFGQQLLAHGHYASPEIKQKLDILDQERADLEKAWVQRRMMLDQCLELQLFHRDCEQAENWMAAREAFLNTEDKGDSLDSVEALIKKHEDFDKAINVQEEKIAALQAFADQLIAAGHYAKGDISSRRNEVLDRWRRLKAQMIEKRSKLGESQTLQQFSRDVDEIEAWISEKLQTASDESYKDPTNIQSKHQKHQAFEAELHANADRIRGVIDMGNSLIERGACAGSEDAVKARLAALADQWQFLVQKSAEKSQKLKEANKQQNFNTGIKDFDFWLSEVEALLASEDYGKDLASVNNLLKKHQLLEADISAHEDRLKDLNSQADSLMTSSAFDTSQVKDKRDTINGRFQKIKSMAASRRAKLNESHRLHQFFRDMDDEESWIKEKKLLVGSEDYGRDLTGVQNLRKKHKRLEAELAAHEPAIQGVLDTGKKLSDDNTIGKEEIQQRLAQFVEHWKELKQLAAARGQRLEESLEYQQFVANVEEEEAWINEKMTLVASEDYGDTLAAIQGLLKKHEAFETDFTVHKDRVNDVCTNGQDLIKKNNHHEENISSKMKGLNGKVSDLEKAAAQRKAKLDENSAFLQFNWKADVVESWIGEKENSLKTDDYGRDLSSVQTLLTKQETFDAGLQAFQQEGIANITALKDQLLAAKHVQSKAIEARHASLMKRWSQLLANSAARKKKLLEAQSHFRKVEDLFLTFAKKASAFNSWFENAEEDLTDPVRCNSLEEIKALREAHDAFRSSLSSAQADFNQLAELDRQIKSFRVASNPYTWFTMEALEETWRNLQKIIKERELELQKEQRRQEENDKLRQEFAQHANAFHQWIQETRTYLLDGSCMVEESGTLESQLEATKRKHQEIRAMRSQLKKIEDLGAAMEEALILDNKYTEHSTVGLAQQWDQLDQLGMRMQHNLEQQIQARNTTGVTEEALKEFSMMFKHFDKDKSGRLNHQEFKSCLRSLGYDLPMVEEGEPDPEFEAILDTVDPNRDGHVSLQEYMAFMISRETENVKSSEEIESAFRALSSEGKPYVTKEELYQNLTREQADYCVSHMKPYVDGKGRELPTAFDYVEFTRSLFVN", "lysine labeling ratio R10:1": "1.22 (active)"}, {"target": "BASP1 (lysine site: K143) (UniProt P80723)", "sequence (P80723 whole entry)": "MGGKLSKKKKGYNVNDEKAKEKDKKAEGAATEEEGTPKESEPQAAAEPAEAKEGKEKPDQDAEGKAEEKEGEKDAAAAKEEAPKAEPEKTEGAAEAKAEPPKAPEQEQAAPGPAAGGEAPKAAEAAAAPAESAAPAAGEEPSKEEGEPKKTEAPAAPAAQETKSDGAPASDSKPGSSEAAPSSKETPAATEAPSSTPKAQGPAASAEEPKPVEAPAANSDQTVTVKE", "lysine labeling ratio R10:1": "3.54 (inactive)"}, {"target": "WNT5A (lysine site: K348) (UniProt P41221)", "lysine labeling ratio R10:1": "1.98 (active)"}, {"target": "SERBP1 (lysine site: K122) (UniProt Q8NC51)", "lysine labeling ratio R10:1": "11.8 (inactive)"}, {"target": "BTN2A1 (lysine site: K101) (UniProt Q7KYR7)", "lysine labeling ratio R10:1": "2.46 (inactive)"}, {"target": "THBS1 (lysine site: K1103) (UniProt P07996)", "lysine labeling ratio R10:1": "0.85 (active)"}, {"target": "DAG1 (lysine site: K500) (UniProt Q14118)", "lysine labeling ratio R10:1": "4.65 (inactive)"}, {"target": "YBX1 (lysine site: K264) (UniProt P67809)", "lysine labeling ratio R10:1": "4.18 (inactive)"}, {"target": "SMOC1 (lysine site: K381) (UniProt Q9H4F8)", "sequence (Q9H4F8 whole entry)": "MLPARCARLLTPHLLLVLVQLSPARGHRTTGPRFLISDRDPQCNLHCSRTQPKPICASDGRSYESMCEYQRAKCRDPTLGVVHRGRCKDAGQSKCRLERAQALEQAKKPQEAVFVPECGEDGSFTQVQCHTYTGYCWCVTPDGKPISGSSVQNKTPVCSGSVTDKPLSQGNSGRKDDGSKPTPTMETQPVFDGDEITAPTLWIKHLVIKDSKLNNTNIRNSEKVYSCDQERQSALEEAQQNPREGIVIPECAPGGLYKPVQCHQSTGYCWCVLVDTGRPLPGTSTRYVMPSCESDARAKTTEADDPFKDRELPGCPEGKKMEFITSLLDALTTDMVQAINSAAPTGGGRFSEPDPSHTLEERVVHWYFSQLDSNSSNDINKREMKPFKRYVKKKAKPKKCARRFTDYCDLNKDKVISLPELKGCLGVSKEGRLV", "lysine labeling ratio R10:1": "1.04 (active)"}, {"target": "ENAH (lysine site: K574) (UniProt Q8N8S7)", "lysine labeling ratio R10:1": "5.16 (inactive)"}, {"target": "UniProt P25705 (lysine site: K194)", "sequence (P25705 whole entry)": "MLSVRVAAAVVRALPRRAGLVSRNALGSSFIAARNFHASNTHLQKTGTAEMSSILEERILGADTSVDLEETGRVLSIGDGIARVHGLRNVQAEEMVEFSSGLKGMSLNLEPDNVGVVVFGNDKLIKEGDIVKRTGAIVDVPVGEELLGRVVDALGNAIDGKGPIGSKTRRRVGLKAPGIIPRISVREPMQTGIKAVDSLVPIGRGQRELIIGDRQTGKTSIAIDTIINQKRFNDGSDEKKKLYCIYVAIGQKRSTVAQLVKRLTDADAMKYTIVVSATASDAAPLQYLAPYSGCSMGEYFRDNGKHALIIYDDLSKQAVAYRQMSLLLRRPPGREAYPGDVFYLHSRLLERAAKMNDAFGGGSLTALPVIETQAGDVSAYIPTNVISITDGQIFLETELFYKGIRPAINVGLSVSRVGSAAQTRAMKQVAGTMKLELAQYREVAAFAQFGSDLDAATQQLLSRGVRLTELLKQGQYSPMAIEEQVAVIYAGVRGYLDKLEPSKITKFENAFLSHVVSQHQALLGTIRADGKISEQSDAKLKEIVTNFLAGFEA", "lysine labeling ratio R10:1": "1.81 (active)"}, {"target": "EPHA2 (lysine site: K468) (UniProt P29317)", "lysine labeling ratio R10:1": "3.11 (inactive)"}, {"target": "UniProt Q9HAB3 (lysine site: K437)", "sequence (Q9HAB3 whole entry)": "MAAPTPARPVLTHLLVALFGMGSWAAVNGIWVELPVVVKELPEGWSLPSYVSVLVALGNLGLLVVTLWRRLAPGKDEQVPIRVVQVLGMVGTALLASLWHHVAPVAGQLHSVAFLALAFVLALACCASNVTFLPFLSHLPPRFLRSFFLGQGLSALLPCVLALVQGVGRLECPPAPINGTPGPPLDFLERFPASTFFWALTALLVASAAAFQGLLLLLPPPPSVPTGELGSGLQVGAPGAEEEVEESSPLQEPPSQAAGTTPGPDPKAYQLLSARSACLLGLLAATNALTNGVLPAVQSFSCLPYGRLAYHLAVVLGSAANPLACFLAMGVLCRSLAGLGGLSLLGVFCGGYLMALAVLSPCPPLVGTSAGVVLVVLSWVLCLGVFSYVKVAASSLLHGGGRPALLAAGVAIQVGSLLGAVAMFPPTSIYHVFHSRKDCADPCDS", "lysine labeling ratio R10:1": "2.11 (inactive)"}, {"target": "HSPD1 (lysine site: K469) (UniProt P10809)", "sequence (P10809 whole entry)": "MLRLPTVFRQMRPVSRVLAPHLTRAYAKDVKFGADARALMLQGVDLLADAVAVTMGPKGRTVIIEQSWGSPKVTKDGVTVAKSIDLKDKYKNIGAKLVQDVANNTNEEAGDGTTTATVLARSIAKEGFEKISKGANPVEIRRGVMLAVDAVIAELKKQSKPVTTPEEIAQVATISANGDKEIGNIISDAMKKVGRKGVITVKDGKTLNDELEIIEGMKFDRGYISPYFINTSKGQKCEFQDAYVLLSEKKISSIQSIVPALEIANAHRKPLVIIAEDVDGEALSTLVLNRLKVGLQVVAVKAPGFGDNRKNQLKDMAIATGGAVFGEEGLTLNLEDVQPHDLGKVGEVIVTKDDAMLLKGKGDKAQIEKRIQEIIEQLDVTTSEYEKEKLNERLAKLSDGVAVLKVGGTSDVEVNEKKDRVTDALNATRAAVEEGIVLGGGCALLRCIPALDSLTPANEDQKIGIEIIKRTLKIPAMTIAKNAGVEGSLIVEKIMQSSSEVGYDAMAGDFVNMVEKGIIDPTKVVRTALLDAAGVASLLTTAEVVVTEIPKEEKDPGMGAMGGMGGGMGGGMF", "lysine labeling ratio R10:1": "4.7 (inactive)"}]}]}
